# Unmarked numbers belong to inactive results. Results filed as inconclusive are left out. Entries that show only a call come without a potency. Active and inactive are the calls of the source. Unless noted, calls follow the shape of the dose curve; as a rule, active = well fitted curve in the direction sought with a large enough effect; inconclusive = small, poorly fitted or top-dose-only effect, or another doubt; inactive = no such curve, though single readings can be large; an effect the other way counts as inactive or inconclusive.
# Tests used:
# [1] = molecular target: Beta-2 adrenergic receptor (Homo sapiens) (UniProt P07550); experiment: qHTS validation assay of beta-arrestin-biased ligands of beta2-adrenergic receptor (AID 485366)
# Beta-2 adrenergic receptor (Homo sapiens), sequence (P07550 whole entry, looked up): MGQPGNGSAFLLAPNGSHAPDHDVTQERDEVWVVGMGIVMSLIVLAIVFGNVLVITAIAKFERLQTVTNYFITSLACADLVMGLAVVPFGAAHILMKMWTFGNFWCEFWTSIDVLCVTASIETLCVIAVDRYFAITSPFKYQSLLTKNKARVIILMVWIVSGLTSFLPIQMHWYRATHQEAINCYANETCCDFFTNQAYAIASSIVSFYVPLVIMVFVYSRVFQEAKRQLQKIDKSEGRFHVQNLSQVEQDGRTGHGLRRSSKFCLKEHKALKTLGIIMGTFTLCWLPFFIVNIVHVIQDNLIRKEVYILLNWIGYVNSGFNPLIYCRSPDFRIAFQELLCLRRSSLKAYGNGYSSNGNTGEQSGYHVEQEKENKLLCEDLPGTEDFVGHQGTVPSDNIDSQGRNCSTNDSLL
# Procedure, shortened: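 Screening used a titration range of up to 46 microM in a beta-arrestin recruitment Tango luciferase assay. Cells in 1% FBS medium were treated 18 hr at 37 degrees C, and luminescence was normalized to %Activity.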
# [2] = molecular target: ATP-dependent 6-phosphofructokinase (Trypanosoma brucei brucei) (UniProt O15648); experiment: qHTS Validation Assay to Find Inhibitors of T. brucei phosphofructokinase (AID 485368)
# ATP-dependent 6-phosphofructokinase (Trypanosoma brucei brucei), sequence (O15648 whole entry, looked up): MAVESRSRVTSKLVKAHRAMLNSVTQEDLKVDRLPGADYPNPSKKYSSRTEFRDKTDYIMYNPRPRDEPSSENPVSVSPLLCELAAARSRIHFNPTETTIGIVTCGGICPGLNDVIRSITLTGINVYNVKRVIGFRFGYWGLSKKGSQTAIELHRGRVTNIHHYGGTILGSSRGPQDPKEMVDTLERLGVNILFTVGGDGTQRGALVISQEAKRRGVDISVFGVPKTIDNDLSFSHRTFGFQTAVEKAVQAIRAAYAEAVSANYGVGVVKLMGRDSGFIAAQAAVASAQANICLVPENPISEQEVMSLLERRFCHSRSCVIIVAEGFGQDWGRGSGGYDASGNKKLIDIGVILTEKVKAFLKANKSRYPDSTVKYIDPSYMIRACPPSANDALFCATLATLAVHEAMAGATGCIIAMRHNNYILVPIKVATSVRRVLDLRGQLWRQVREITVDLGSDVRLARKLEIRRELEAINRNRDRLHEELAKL
# Procedure, shortened: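 PFK-generated ADP was measured after 45 min at room temperature using ADP-Glo. The reaction contained 0.5 mM F6P and 0.1 mM ATP.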
# [3] = Quantitative high throughput screen for delayed death inhibitors of the malarial parasite plastid, 96 hour incubation (AID 488745); also: nearly all actives have a fitted effect of over 70% in size; also: potency is read from the fitted curve at half-maximal effect
# Procedure, shortened: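 Luciferase-expressing P. falciparum, infected RBCs 2% Hct/0.1% parasitemia (final); 96 h cpd exposure, 37 C, 5% CO2; RPMI 1640 + 0.5% Albumax, bicarbonate, gentamycin. Readout: luminescence loss = growth inhibition.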
# [4] = Quantitative high throughput screen for delayed death inhibitors of the malarial parasite plastid, 48 hour incubation (AID 488752); also: nearly all actives have a fitted effect of over 65% in size; also: potency is read from the fitted curve at half-maximal effect
# Procedure, shortened: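 Luciferase-expressing P. falciparum in RBCs, 2% Hct, 0.1% parasitemia final; RPMI 1640 + 0.5% Albumax; 48 h, 37 C, 5% CO2; luminescence readout, signal drop = growth inhibition.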
# [5] = molecular target: Thioredoxin reductase 1, cytoplasmic (Rattus norvegicus) (UniProt O89049); experiment: qHTS Assay for Substrates of Mammalian Selenoprotein Thioredoxin Reductase 1 (TrxR1) (AID 488772);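 also: series mostly up to about 57 µM; a drop in NADPH fluorescence below the no-compound background marks a TrxR1 substrate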
# Procedure, shortened: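 In this dual-purpose format, potential substrates are identified from the first fluorescence read after selenite addition, not from the 8-minute delta. Rat enzyme is preincubated with NADPH and then with compound at ~22 deg C.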
# [6] = molecular target: Thioredoxin reductase 1, cytoplasmic (Rattus norvegicus) (UniProt O89049); experiment: qHTS Assay for Inhibitors of Mammalian Selenoprotein Thioredoxin Reductase 1 (TrxR1) (AID 488773); settings: Potency: inhibition;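 also: drop in NADPH fluorescence over an 8 min run after selenite addition; series mostly up to about 57 µM; nearly all actives have a fitted effect of over 40% in size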
# Procedure, shortened: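 Inhibition is scored from the loss of NADPH fluorescence between first and last reads of an 8-min kinetic run. Selenite (400 uM) was the substrate, added after 15 min compound preincubation at room temperature.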
# [7] = molecular target: Flap endonuclease 1 (Homo sapiens) (UniProt P39748); experiment: qHTS Validation Assay for the Inhibitors of Human Flap endonuclease 1 (FEN1) (AID 488816)
# Flap endonuclease 1 (Homo sapiens), sequence (P39748 whole entry, looked up): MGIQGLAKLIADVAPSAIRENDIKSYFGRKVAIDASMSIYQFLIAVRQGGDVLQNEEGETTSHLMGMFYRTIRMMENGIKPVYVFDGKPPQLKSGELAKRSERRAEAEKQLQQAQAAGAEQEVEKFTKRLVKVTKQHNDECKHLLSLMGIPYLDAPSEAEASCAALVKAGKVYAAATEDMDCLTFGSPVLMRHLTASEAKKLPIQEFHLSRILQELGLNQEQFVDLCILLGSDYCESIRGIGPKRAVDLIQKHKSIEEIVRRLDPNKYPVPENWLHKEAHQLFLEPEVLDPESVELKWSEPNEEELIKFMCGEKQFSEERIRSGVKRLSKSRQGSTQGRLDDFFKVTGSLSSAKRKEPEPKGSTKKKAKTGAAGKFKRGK
# Procedure, shortened: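 Steps: add FEN1 (10 nM reagent) or buffer only; pin compounds; hold 15 min at room temperature; start with substrate, 50 nM final; read at 0 and 15 min; correct, normalize and fit a four-parameter Hill curve.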
# [8] = molecular target: M-phase phosphoprotein 8 (Homo sapiens) (UniProt Q99549); experiment: qHTS Validation Assay for Inhibitors for MPP8 Chromodomain Interactions with Methylated Histone Tails (AID 488949);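 also: 50 nM MPP8 with 50 nM peptide preformed then compounds added for 30 min; AlphaScreen signal from MPP8 chromodomain bound to biotinylated H3K9me3 peptide; top concentration of the series differs between compounds; nearly all actives have a fitted effect of over 55% in size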
# Procedure, shortened: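 Chemiluminescent proximity assay: histidine-tag capture via nickel acceptor beads, biotin peptide via streptavidin donor beads. Protein and peptide each at 50 nM, pH 7.4, with 30 min incubations at room temperature for complex formation, compound exposure and bead binding.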
# [9] = molecular target: Chromobox protein homolog 1 (Homo sapiens) (UniProt P83916); experiment: qHTS Validation Assay for Inhibitors of HP1-beta Chromodomain Interactions with Methylated Histone Tails (AID 488953);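 also: loss of AlphaScreen luminescence from HP1-beta binding biotinylated H3K9me3 peptide; series mostly up to about 110 µM; nearly all actives have a fitted effect of over 50% in size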
# Chromobox protein homolog 1 (Homo sapiens), sequence (P83916 whole entry, looked up): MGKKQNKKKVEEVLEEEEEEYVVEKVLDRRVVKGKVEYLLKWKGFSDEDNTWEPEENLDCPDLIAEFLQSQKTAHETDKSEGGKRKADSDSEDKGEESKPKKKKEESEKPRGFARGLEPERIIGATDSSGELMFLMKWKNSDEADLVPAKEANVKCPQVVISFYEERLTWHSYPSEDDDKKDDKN
# Procedure, shortened: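 AlphaScreen proximity readout: streptavidin donor and Ni-chelate acceptor beads, 10 ug/mL final, 30 min dark, RT. Complex of 50 nM HP1-beta and 50 nM b-H3(1-18)K9me3 formed 30 min, then compound-treated 30 min; PBS pH 7.4/0.01% Tween-20.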
# [10] = molecular target: Methanococcus maripaludis chaperonin (MmCpn) (UniProt Q6LX38); experiment: High-Throughput Screening for Modulators of Cytosolic Chaperonin Activity: MmCpn Primary Screen (AID 488978)
# Procedure, shortened: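 HTRF readout (320 nm excitation, 590/665 nm emission) of ADP generated by 50 nM MmCpn hydrolysing 30 uM ATP during 10 min at 37C; compound preincubated 5 min RT.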
# [11] = molecular target: Transient receptor potential cation channel subfamily V member 1 (Homo sapiens) (UniProt Q8NER1); experiment: HTS Assay for Compounds that Act as Enhancers of the Vanilloid Receptor 1 (AID 488979)
# Procedure, shortened: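 TRPV1-expressing cells loaded with Fluo-8 calcium dye; compounds added and calcium influx read kinetically for 3 min (agonist phase), then capsaicin at EC20 added and read 2 min more for enhancement. Fluorescence ex 480/em 520 nm.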
# [12] = molecular target: Thyrotropin receptor (Homo sapiens) (UniProt P16473); experiment: qHTS Assay for Antagonists of the Thyroid Stimulating Hormone Receptor (AID 488980); also: series mostly up to about 58 µM
# Thyrotropin receptor (Homo sapiens), sequence (P16473 whole entry, looked up): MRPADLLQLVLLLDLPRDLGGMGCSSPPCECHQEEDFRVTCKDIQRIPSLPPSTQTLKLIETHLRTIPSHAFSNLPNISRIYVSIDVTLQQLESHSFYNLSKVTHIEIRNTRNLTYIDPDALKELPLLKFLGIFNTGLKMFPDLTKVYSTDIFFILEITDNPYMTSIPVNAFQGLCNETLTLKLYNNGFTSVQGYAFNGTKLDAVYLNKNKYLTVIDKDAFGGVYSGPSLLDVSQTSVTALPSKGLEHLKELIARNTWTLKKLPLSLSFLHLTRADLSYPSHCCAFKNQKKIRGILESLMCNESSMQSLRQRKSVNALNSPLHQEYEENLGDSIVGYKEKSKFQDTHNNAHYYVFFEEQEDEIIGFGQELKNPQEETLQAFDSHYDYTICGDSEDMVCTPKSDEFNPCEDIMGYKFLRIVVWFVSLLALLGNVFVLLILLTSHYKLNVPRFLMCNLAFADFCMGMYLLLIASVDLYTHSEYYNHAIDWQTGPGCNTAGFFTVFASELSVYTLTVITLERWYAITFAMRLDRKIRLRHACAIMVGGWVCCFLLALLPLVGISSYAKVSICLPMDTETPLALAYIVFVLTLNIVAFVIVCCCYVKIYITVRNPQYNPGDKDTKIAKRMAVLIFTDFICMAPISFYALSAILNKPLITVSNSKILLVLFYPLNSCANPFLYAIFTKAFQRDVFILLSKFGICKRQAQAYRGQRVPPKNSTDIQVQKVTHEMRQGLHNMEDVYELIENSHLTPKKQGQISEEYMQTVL
# Procedure, shortened: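 Inhibition of TSH-stimulated cAMP accumulation was quantified by homogeneous time-resolved FRET in TSHR-transfected HEK293 cells. Agonist: TSH, 4 nM final (EC80).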
# [13] = molecular target: D(1A) dopamine receptor (Homo sapiens) (UniProt P21728); experiment: HTS Assay for Allosteric Agonists of the Human D1 Dopamine Receptor: Primary Screen for Agonists (AID 488981)
# D(1A) dopamine receptor (Homo sapiens), sequence (P21728 whole entry, looked up): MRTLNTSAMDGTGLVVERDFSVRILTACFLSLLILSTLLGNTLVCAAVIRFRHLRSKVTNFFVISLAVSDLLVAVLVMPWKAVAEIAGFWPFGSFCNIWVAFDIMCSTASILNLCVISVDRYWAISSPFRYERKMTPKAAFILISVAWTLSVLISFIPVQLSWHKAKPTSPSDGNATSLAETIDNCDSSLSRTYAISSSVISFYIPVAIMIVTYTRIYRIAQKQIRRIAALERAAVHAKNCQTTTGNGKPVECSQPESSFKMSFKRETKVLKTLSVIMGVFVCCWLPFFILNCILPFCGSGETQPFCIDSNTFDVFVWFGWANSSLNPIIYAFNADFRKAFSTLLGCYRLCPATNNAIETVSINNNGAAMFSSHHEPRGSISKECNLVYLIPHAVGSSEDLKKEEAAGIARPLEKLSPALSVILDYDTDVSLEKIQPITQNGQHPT
# Procedure, shortened: (§1)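 Tetracycline-induced HEK293 T-REx cells force-coupled to calcium signalling were incubated overnight at 30 C and dye-loaded at room temperature. Calcium flux over 180 s after compound addition flagged agonists; a further 180 s read after EC20 dopamine flagged potentiators.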
# [14] = molecular target: D(1A) dopamine receptor (Homo sapiens) (UniProt P21728); experiment: HTS Assay for Allosteric Agonists of the Human D1 Dopamine Receptor: Primary Screen for Potentiators (AID 488982)
# Procedure, shortened: as §1
# [15] = Validation screen for small molecules that induce genotoxicity in human embryonic kidney (HEK293T) cells expressing luciferase-tagged ELG1 (AID 493106)
# Procedure, shortened: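 qHTS format; 2,000 HEK293T ELG1-luc cells/well; 23 nL compound via pin tool; 16 hr, 37 °C/5% CO2; ONE-Glo, 30 min RT; luminescence read.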
# [16] = molecular target: ATPase family AAA domain-containing protein 5 (Homo sapiens) (UniProt Q96QE3); experiment: Validation screen for small molecules that inhibit ELG1-dependent DNA repair in human embryonic kidney (HEK293T) cells expressing luciferase-tagged ELG1 (AID 493107);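 also: cells co-treated with the DNA-damaging agent 5-fluorouridine alongside compound; series mostly up to about 46 µM; inhibitors lower the ELG1-luciferase luminescence signal; nearly all actives have a fitted effect of over 70% in size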
# ATPase family AAA domain-containing protein 5 (Homo sapiens), sequence (Q96QE3 whole entry, looked up, the tested form may be a part): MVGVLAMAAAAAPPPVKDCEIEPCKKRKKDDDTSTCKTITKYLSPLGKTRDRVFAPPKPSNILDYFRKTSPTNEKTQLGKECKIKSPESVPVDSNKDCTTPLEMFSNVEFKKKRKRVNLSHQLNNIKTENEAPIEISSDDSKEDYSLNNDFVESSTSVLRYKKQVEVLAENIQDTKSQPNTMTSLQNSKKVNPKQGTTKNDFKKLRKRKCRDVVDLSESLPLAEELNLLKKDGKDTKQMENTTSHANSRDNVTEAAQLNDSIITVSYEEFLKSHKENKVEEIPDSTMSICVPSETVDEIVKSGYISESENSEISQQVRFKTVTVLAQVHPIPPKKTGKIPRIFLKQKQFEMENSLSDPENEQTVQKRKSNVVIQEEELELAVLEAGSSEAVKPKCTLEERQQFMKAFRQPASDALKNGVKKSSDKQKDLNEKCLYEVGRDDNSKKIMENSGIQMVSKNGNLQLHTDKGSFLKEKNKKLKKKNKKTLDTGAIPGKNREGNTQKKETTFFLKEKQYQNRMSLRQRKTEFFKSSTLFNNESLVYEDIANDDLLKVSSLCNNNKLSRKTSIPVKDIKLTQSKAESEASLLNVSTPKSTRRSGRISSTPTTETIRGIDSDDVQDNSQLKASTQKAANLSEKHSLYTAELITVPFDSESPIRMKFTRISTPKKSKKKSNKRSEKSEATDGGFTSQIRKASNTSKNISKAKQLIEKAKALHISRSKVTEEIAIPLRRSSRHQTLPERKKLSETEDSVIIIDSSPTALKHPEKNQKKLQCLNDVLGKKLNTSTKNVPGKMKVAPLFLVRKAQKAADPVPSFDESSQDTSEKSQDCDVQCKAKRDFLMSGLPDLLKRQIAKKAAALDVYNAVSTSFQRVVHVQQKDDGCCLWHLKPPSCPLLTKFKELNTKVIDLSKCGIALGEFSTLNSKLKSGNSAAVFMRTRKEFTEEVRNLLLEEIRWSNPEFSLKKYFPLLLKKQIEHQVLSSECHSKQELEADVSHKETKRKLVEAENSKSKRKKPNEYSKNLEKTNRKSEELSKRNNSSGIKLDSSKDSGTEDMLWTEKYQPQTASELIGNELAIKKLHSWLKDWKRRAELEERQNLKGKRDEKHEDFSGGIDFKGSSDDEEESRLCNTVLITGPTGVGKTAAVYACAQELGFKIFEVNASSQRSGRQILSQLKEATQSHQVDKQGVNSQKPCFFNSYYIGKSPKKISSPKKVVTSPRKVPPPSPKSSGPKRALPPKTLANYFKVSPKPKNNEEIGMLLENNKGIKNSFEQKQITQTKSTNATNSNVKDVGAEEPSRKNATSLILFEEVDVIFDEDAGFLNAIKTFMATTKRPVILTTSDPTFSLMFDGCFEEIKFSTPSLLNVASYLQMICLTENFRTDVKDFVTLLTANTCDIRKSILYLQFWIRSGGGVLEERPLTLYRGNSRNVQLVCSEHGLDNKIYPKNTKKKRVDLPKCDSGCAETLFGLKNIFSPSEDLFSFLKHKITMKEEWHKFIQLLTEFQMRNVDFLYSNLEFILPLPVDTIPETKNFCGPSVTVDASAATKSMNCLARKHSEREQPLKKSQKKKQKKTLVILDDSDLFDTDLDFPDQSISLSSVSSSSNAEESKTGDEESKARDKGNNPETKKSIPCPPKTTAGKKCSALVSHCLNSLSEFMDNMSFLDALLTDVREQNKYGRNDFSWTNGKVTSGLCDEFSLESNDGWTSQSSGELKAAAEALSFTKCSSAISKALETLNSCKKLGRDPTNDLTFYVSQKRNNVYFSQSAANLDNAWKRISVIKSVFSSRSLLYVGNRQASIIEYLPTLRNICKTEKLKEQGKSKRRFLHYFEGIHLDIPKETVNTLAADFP
# Procedure, shortened: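 ELG1-luciferase HEK293T reporter; 5-fluorouridine + compound/DMSO, 16 hr, 37 °C, 5% CO2; ONE-Glo 30 min RT; luminescence read, qHTS format.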
# [17] = molecular target: Thyrotropin-releasing hormone receptor (Homo sapiens) (UniProt P34981); experiment: qHTS for Small Molecule Agonists and Allosteric Enhancers of Human TRH Receptor: Validation Screen for Agonists (AID 493127;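 active = calcium activation more than 3 SD above the typical response in the agonist read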;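 also: intracellular calcium rise by fluo-8 fluorescence before TRH EC20 addition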); settings: TRH receptor agonist cell assay; at 2 µM; hits give high values
# Thyrotropin-releasing hormone receptor (Homo sapiens), sequence (P34981 whole entry, looked up): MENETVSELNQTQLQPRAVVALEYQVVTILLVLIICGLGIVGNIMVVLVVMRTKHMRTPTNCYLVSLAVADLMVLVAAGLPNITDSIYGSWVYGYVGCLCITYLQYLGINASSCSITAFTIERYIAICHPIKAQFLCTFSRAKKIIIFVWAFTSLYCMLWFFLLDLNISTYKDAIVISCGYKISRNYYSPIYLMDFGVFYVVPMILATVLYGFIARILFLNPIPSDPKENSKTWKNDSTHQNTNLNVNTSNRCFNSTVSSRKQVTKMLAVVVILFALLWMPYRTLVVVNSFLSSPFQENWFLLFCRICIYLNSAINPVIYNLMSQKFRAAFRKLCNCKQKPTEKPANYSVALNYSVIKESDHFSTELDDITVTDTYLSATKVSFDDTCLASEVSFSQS
# Procedure, shortened: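 Read-out: intracellular calcium release measured kinetically by FDSS (fluo-8, ex 480/em 530 nm), 1 reading/s after a 10-cycle baseline. TRHR cells, 2000/well, cultured 18 h at 33.5C, dye-loaded at room temp. Compound-evoked positive calcium signal flags agonists.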
# [18] = molecular target: D(1A) dopamine receptor (Homo sapiens) (UniProt P21728); experiment: HTS Assay for Allosteric Agonists of the Human D1 Dopamine Receptor: Primary Screen for Antagonists (AID 488983);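 also: calcium flux response to an EC80 dopamine challenge measured with no-wash dye; nearly all actives have a fitted effect of over 65% in size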
# Procedure, shortened: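 Calcium flux readout, no-wash dye, inducible HEK293 T-REx D1 line (force-coupled). Compound added after 10 s baseline, 180 s kinetic read; then dopamine at EC80, further 180 s read.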
SMILES,outcome [1],Potency [2],Potency [3],Potency [4],outcome [5],Potency [6],Potency [7],Potency [8],Potency [9],outcome [10],outcome [11],outcome [12],Potency [13],Potency [14],Potency [15],Potency [16],activation [17],Potency [18]
N=C(N)c1ccccc1,inactive,inactive,inactive,inactive,inactive,inactive,inactive,inactive,inactive,inactive,inactive,inactive,inactive,inactive,inactive,inactive,1.19%,–
CSC(N)=NCCC[C@H](N)C(=O)O,inactive,inactive,inactive,inactive,inactive,inactive,inactive,inactive,inactive,inactive,inactive,inactive,–,inactive,inactive,–,0.75%,inactive
Cn1c(=O)[nH]c2ncn(C)c2c1=O,inactive,inactive,inactive,inactive,inactive,inactive,inactive,inactive,inactive,inactive,inactive,inactive,–,inactive,inactive,inactive,0.188%,inactive
CC(=O)NNC(=O)N1Cc2ccccc2Oc2ccc(Cl)cc21,inactive,inactive,inactive,inactive,inactive,inactive,inactive,inactive,inactive,inactive,inactive,inactive,inactive,inactive,inactive,inactive,0.562%,inactive
CN[C@H](CC(=O)O)C(=O)O,inactive,inactive,inactive,inactive,inactive,inactive,inactive,–,–,inactive,inactive,inactive,inactive,inactive,inactive,inactive,1%,inactive
NC(N)=N[C@@H](CCC(=O)O)C(=O)O,inactive,inactive,inactive,inactive,inactive,inactive,inactive,inactive,inactive,inactive,inactive,inactive,inactive,–,inactive,inactive,0.0625%,inactive
CC[N+](CC)(CC)CC(=O)Nc1c(C)cccc1C,inactive,inactive,inactive,inactive,inactive,inactive,inactive,inactive,inactive,inactive,inactive,inactive,inactive,inactive,inactive,inactive,0.625%,inactive
N[C@H]1CONC1=O,inactive,inactive,inactive,–,inactive,inactive,inactive,inactive,inactive,inactive,inactive,inactive,inactive,–,inactive,inactive,–,inactive
O=S(=O)(c1cccc2c(Cl)cccc12)N1CCCNCC1,inactive,inactive,inactive,inactive,inactive,–,inactive,–,inactive,inactive,–,inactive,inactive,inactive,inactive,–,1.56%,inactive
C=CC1(C)CC(=O)C2(O)C(C)(O1)C(OC(C)=O)C(O)C1C(C)(C)CCC(O)C12C (stereo not drawn),inactive,inactive,inactive,inactive,inactive,–,inactive,inactive,inactive,inactive,inactive,inactive,inactive,inactive,–,inactive,–,inactive
COc1cc(C(O)CO)ccc1O (stereo not drawn),inactive,inactive,inactive,inactive,inactive,–,inactive,inactive,inactive,inactive,inactive,inactive,inactive,–,inactive,inactive,0.688%,inactive
O=C(O)c1cccnc1C(=O)O,inactive,inactive,inactive,inactive,inactive,–,–,inactive,–,inactive,inactive,inactive,inactive,inactive,inactive,–,–,inactive
CCCc1c(OCCCOc2ccc(OCC(=O)O)cc2)ccc(C(C)=O)c1O,inactive,inactive,inactive,inactive,inactive,inactive,–,inactive,inactive,inactive,inactive,inactive,–,inactive,inactive,inactive,–,–
OC[C@H]1O[C@@H](n2cnc3cncnc32)[C@H](O)[C@@H]1O,inactive,inactive,3.29 µM (active),–,inactive,inactive,inactive,inactive,inactive,inactive,inactive,inactive,inactive,inactive,inactive,–,1.44%,inactive
CCCCCCN(CCCCCC)C(=O)Cc1c(-c2ccc(F)cc2)[nH]c2ccccc12,inactive,inactive,3.7 µM (active),5.22 µM (active),inactive,–,inactive,inactive,inactive,inactive,inactive,inactive,inactive,inactive,inactive,inactive,-4%,–
CC1C(=O)N(C)C(=O)c2nc[nH]c21 (stereo not drawn),inactive,inactive,inactive,inactive,inactive,–,–,inactive,–,inactive,inactive,inactive,inactive,inactive,inactive,inactive,1.25%,inactive
